PubChem BioAssay AID2235 (The Scripps Research Institute Molecular Screening Center, 2010)
The campaign covered roughly 320,000 compounds. About 2,800 (0.88%) were called active. For the sample, actives were picked, then their nearest neighbours and some compounds at random. Values without a mark were called inactive.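 The calls were made as follows: active = inhibition above the mean inhibition of all tested compounds plus 3 SD, computed separately for each screening campaign (cut at about 15% in these data); inactive = the rest.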

molecular target: Serine/threonine-protein phosphatase PP1-alpha catalytic subunit (Homo sapiens) (UniProt P62136); assay: inhibition of human PP1 catalytic subunit – biochemical, fluorescence, OMFP substrate, single point, counter-screen for PP5 inhibitor project, primary screen (AID 2235); details: purified PP1alpha, at 6.7 µM, active compounds read high
Sequence (P62136 whole entry, looked up): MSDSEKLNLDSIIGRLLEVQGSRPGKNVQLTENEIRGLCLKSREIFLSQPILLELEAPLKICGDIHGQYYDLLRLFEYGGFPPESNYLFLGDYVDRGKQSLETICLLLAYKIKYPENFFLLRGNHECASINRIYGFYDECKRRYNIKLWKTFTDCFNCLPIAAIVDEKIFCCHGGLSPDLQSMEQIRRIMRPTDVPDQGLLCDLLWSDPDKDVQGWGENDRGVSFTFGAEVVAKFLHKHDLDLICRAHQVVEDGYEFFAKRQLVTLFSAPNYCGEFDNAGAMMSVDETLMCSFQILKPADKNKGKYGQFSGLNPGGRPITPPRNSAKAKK

| SMILES | inhibition |
| --- | --- |
| COc1cc(NC(=S)NNC(=O)CC(C)C)c(OC)cc1Cl | -3.43% |
| COc1ccc(CN(C)C(=O)c2cc(-c3ccc(C)cc3C)nc3ccccc23)c(OC)c1OC | 1.42% |
| CCc1ccc(-c2nn(-c3ccccc3)cc2CSC(=N)N)cc1 | 16.1% (active) |
| O=C(C1=C(O)C(=O)N(Cc2ccccc2)C1c1cccnc1)c1ccco1 (centres undefined) | 0.59% |
| COc1ccc(C2C(C(C)=O)=C(O)C(=O)N2CCc2c[nH]c3ccccc23)cc1 (centres undefined) | 18.3% (active) |
| O=C(COc1ccccc1Cl)N1N=C(c2cccs2)CC1c1ccco1 (centres undefined) | 7.67% |
| CCOC(=O)c1ccc[n+](CC(=O)Nc2ccccc2OC(F)F)c1 | -3.16% |
| COc1cc(NC(=O)CSc2nnc3ccc(-c4ccncc4)nn23)cc(OC)c1 | -2.13% |
| Cc1ccc(S(=O)(=O)N(C)c2ccc(OCC(=O)NC3=NCCS3)cc2)cc1 | -1.97% |
| CC(C)(C)c1ccccc1NC(=O)CN1C(=O)NC2(CCCC2)C1=O | -2.93% |
| OCCC1CN(Cc2ccc(Oc3ncccn3)cc2)CCN1CCc1ccccc1 (centres undefined) | -2.28% |
| [2H]C(CCOS(N)(=O)=O)c1ccccc1 (centres undefined) | -3.22% |
| CCC(C)N(C(=O)CSc1nnnn1-c1ccccc1OC)C1CCS(=O)(=O)C1 (centres undefined) | -1.76% |
| CC1(C)O[C@@H]2[C@H](O1)[C@@H](COS(=O)(=O)O)O[C@H]2n1ccc(=O)[nH]c1=O | 1.54% |
| CCn1cc(C(=O)NC2CCCCCC2)c(=O)c2cc(S(=O)(=O)N3CCCCC3)ccc21 | -1.18% |
| Clc1ccc(-n2nnnc2-c2cnc(-c3ccccn3)nc2-c2cccs2)cc1 | 75.5% (active) |
| COc1cc(NC(=O)COC(=O)c2cnc(C)cn2)c(C)cc1[N+](=O)[O-] | -3.47% |
| Cc1ccc(Cn2nnc3c(=O)[nH]c(C4CCN(S(=O)(=O)/C=C/c5ccccc5)CC4)nc32)cc1 | 20.9% (active) |
| O/N=C(\c1ccc2c(c1)OCCO2)C1CCCCC1 | 0.46% |
| N#Cc1ccccc1S(=O)(=O)N1CCN(Cc2c(O)ccc3ccccc23)CC1 | 0.2% |

| SMILES | inhibition |
| --- | --- |
| COc1cc(S(=O)(=O)Nc2ncn[nH]2)ccc1Cl | -0.04% |
| C#CCCCc1nc2ccccc2c(=O)n1N | -2.85% |
| Cc1ccc(O)c(CNc2nc3ccccc3n2C)c1 | -1.3% |
| COc1cc(OC)c(/C=N/NC(=O)c2ccc([N+](=O)[O-])cc2)cc1Br | -0.65% |
| COCCCn1c(SCC(=O)Nc2oc(C)c3c(C)n[nH]c(=O)c23)nc2sc3c(c2c1=O)CCC3 | -2.04% |
| O=S(=O)(NCc1ccc2c(c1)OCO2)c1cccc2nsnc12 | -1.4% |
| C/C(=N/NC(=O)CCc1ccccc1)c1ccco1 | -1.45% |
| CCCCCCCC(=O)NC(Nc1ccccc1OC)C(Cl)(Cl)Cl (centres undefined) | 4.91% |
| O=C(NCCc1ccccc1)C1CCC(Cn2c(=O)c3ccccc3n(Cc3cccnc3)c2=O)CC1 (centres undefined) | -0.9% |
| C/C(=N\c1nc2ccccc2n1C)c1cc(Cl)ccc1O | 22% (active) |
| O=Cc1c(Cl)cccc1Cl | -3.41% |
| Cc1ccc(NC(=S)Nc2ncccc2C)c(C)c1 | -1.13% |
| O=C(CN1CCN(c2ccc(F)cc2)CC1)Nc1ccccc1 | 2.42% |
| Cc1ccc(NC(=O)/C(=C/c2ccc([N+](=O)[O-])cc2)NC(=O)c2ccccc2)cc1 | 1.49% |
| CN(C(=O)COC(=O)c1nc(Cl)ccc1Cl)C1CCS(=O)(=O)C1 (centres undefined) | -2.63% |
| C=C1c2c(Cl)ccc(O)c2C(O)=C2C(=O)[C@]3(O)C(O)=C(C(N)=O)C(=O)[C@@H](N(C)C)[C@@H]3[C@@H](O)C12 (some centres undefined) | 23.5% (active) |
| FC(F)(F)c1nc(-c2ccccc2)ncc1-c1nnnn1-c1ccccc1 | 0.75% |
| COc1cc(Br)c(-c2sc(Nc3ccccc3)n[n+]2-c2ccccc2)cc1OC | -0.57% |
| CN=C(c1ccccc1)c1c(C)cccc1C | 2.55% |
| COc1ccc(CNC(=O)C(c2ccc(O)cc2)N(Cc2ccco2)C(=O)c2snc(C(N)=O)c2N)cc1 (centres undefined) | 4.97% |

| SMILES | inhibition |
| --- | --- |
| CN1CCN(CCCNC(=O)c2ccc(/C=C3\Oc4ccccc4N(Cc4ccc(Cl)cc4)C3=O)cc2)CC1 | 25.6% (active) |
| Cc1onc(-c2ccccc2Cl)c1C(=O)NCCn1ccc2ccccc21 | 0.26% |
| O=C(C1CCCO1)N1CCN(S(=O)(=O)c2ccc(Br)cc2)CC1 (centres undefined) | 0% |
| COc1cccc(NC(=O)Cn2c3ccccc3c3nc4n(c(=O)c32)CCS4)c1 | -2.19% |
| COc1ccc(C(C#N)Nc2ccc(C)cc2)cc1 (centres undefined) | -2.92% |
| Cc1ccc(-c2nn(-c3ccccc3)cc2C(=O)NC2CCC(O)CC2)cc1 (centres undefined) | -2.02% |
| COC(=O)CCCC1=CC2=C(c3ccccc3)C(=O)C(C)(OC(=O)C3CCCC3)C(=O)C2=CN1c1ccc(OC)cc1 (centres undefined) | -4.53% |
| O=C(OCC1O[C@@H](OC(=O)c2cc(O)c(O)c(O)c2)[C@@H](OC(=O)c2cc(O)c(O)c(O)c2)[C@@H](OC(=O)c2cc(O)c(O)c(O)c2)[C@@H]1OC(=O)c1cc(O)c(O)c(O)c1)c1cc(O)c(O)c(O)c1 (some centres undefined) | 82.4% (active) |
| O=C(Nc1nnc(-c2ccco2)o1)c1ccc(S(=O)(=O)N2CCOCC2)cc1 | 1.14% |
| CC1CCCCN1C(=O)Cn1c(=O)oc2cc(S(=O)(=O)N3CCCCC3)ccc21 (centres undefined) | 5.73% |
| C1CC1Cc1noc(CN2CCN(CC3CC3)CC2)n1 | -4.45% |
| Cc1nc(NC(=O)C2CCCCC2)sc1C | -0.06% |
| CCC(c1nnnn1C1CCCC1)N(Cc1cccs1)Cc1cc2cccc(C)c2[nH]c1=O (centres undefined) | 16.5% (active) |
| Cc1cccc(NC(=O)c2ccc(S(=O)(=O)N(C)CC3CCCO3)cc2)c1C (centres undefined) | 0.75% |
| Cc1sc(NC(=O)C2C3CCC(O3)C2C(=O)O)c(C(=O)OC(C)C)c1-c1ccc(Cl)cc1 (centres undefined) | 10.9% |
| COc1ccc(NS(=O)(=O)c2cc(NC(=O)C3CCCCC3)ccc2N2CCOCC2)cc1 | 0.37% |
| Cc1ccc(-n2c(SCC(=O)N/N=C/C=C/c3ccccc3[N+](=O)[O-])nc3ccccc3c2=O)cc1 | 16.8% (active) |
| O=C(COC(=O)c1ccc(Oc2ccccc2)cc1)Nc1nnc(-c2ccccc2)o1 | 23.5% (active) |
| CCOc1ccccc1N1CN(Cc2ccccc2)CNC1=S | -3.54% |
